Assay outcomes deposited in PubChem by National Center for Advancing Translational Sciences (NCATS).
PI5P4K alpha inh = blocks human PI5P4K alpha kinase activity; PI5P4Kalpha enzyme, ADP-Glo luminescence, 60 min; hits give low values; max response, %; 330,000 compounds, 1.2% hits; active means max response of -50% or lower; inconclusive means between -30% and -50%; inactive means -30% or higher; further: value at the top dose of about 77 µM; on the % scale 0 is the no-effect control and ±100 the full control effect
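PI5P4Kalpha ADP-Glo assay; 5 microM ATP final; 60 min RT reaction; HEPES pH 7.4/EGTA/CHAPS, 5% DMSO; controls lacking substrate or enzyme; luminescent end-point.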
POLH inh = DNA polymerase eta (human) inhibition. Q9Y253. recombinant Pol eta, fluorescent DNA replication assay. Potency, µM (doses to about 114 µM), for inactives: at the highest dose activity change, negative = inhibition, most hits filed as inhibitors. 390,000 compounds, 1.2% hits; further: potency means the concentration at half of the fitted maximal effect; on the % scale 0 is the no-effect control and ±100 the full control effect
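Pol eta (10 nM) was preincubated with compounds for 15 min at room temperature, after which fluorescent replication substrate (50 nM final) was added to start the reaction. Fluorescence was read kinetically at 0 and 10 min.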
Pol iota inh = blocks human DNA polymerase iota activity. Q9UNA4. Pol iota fluorescent replication assay, 10 min. Potency, µM (series often up to 115 µM), without a hit: at the top dose activity, negative = inhibition, hits mostly inhibitors. 390,000 compounds, 1% hits. AID 588590; further: potency means the concentration at half of the fitted maximal effect
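Pol iota at 10 nM preincubated 15 min with compounds at room temperature; reaction started with fluorescent substrate, 50 nM final. Fluorescence read kinetically at 0 and 10 min; buffer-only wells as negative control.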
POLB inh = DNA polymerase beta (human) inhibition | Pol beta primer extension/strand displacement, fluorescence kinetic | Potency, µM (top dose mostly 114 µM), inactives show top-dose activity change, negative = inhibition, hits mostly inhibitors | 340,000 compounds, 1.3% hits; further: potency means the concentration at half of the fitted maximal effect; on the % scale 0 is the no-effect control and ±100 the full control effect
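Curves were derived by four-parameter Hill fits of normalized qHTS data. The kinetic fluorescent primer-extension read was taken at 0 and 10 min after 50 nM substrate, following a 15 min room-temperature preincubation of 10 nM enzyme with compounds.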
POLK inh = DNA polymerase kappa (human) inhibition | Q9UBT6 | purified Pol kappa, fluorescent DNA synthesis assay, 10 min | Potency, µM (highest dose often 107 µM), inactives show top-dose activity, negative = inhibition, actives largely listed as inhibitors | 400,000 compounds, 0.53% hits; further: potency means the concentration at half of the fitted maximal effect; on the % scale 0 is the no-effect control and ±100 the full control effect
Target sequence (Q9UBT6 whole entry, looked up): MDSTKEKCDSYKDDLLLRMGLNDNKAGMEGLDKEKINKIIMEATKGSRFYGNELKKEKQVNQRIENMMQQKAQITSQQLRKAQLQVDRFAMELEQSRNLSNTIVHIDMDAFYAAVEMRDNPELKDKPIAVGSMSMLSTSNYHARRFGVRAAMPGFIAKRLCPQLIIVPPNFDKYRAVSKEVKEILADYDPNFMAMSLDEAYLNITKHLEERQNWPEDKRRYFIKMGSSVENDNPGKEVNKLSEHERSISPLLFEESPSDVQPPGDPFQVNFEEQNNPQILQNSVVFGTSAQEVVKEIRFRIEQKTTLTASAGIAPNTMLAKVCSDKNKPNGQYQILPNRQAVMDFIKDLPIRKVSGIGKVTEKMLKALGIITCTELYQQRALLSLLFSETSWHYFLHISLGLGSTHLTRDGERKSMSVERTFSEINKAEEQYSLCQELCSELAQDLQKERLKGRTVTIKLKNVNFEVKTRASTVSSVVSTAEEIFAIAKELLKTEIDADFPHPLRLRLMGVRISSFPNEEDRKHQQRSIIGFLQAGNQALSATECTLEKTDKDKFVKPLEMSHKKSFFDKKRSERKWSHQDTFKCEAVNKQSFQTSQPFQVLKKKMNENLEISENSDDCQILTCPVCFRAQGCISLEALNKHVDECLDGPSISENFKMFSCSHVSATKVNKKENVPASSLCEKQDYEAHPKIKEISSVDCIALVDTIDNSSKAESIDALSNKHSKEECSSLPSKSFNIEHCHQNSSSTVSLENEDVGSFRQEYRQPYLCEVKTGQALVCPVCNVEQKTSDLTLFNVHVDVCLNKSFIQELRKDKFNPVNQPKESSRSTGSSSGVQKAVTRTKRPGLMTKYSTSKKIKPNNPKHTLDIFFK
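Fluorescent qHTS in 1536-well format: enzyme (10 nM) and compound sat 15 min at room temperature before 50 nM substrate (final) was added. Signal taken at 0 and 10 min; no-enzyme buffer wells were negative controls.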
PI4K2A inh = blocks human PI4K2A kinase activity; Q9BTU6; purified PI4K2A, ADP-Glo luminescence, 1 h; hits give low values; activity change, negative = inhibition, % at 76.9 µM; 420,000 compounds, 0.13% hits; in the data active means activity change below about -50%; inconclusive means mostly about -30% to -49%;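 further: -100% = wells without enzyme as full effect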
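ADP-Glo luminescence measured ADP generated by PI4K2A enzyme (4 ug/mL before mixing) with 1.2 mM PI substrate (pre-mix) and 300 microM ATP (pre-mix). Tris pH7.5 buffer with MgCl2, Triton X-100; 1 h reaction at ambient temperature.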
Active calls of the source: *; ? = inconclusive; . = no result given; [ ] = dose if it differs, or a comment. Sampled rows, rich in hits. Any-hit rate of the full collection: about 2.8%. Unless noted, the call rests on the fitted dose curve; in most records, active means well fitted inhibition curve with a large enough effect; inconclusive means small, poorly fitted or top-dose-only effect, or another doubt; inactive means no such curve, though single readings can be large or run the other way.

SMILES	PI5P4K alpha inh	POLH inh	Pol iota inh	POLB inh	POLK inh	PI4K2A inh
COCCCNC(=O)CSc1ccsc1[N+](=O)[O-]	-20.3	44.7µM*	?	-23.0%	?	3.3
COc1cc(/C=N/NC(=O)c2ccc(-c3ccccc3)cc2)cc(OC)c1OC	4.9	?	?	35.5µM*	?	-4.5
O=C1C(=O)c2c(ccc3ccccc23)-c2ccccc21	7.5	7.94µM*	54.3%	.	-0.6%	?
CC(=O)c1cccc(NC(=O)/C(=C/c2ccco2)NC(=O)c2ccco2)c1	0.0	-18.6%	12.7%	6.0%	-3.2%	-16.6
COC(=O)c1cc(-c2cccc(C#N)c2)c(=O)n2c1CCC2	.	.	.	.	.	-1.8
CCNC(=O)N1CCN(/[N+]([O-])=N/Oc2ccc([N+](=O)[O-])cc2[N+](=O)[O-])CC1	.	.	?	.	-8.3%	.
CSc1nc(Sc2ccccc2)c2ccccc2n1	18.3	-2.6%	-7.0%	0.3%	-8.5%	-4.0
O=c1cc(-c2ccc(O)cc2)oc2cccc(O)c12	.	.	.	.	-9.0%[19.4 µM]	.
Cc1ccccc1NC(=O)C(=Cc1ccc(C(=O)O)cc1)C(=O)Nc1ccccc1C	0.1	56.2µM*	?	5.2%	-3.1%	-24.9
O=C(CSc1oc(-c2ccco2)nc1S(=O)(=O)c1ccc(Br)cc1)c1ccc(Cl)cc1	.	-3.3%	89.1µM*	11.6%	?	-3.6
O=[N+]([O-])c1ccc2[nH]c(O)c(N=NC(=S)Nc3cccnc3)c2c1	?	?	?	?	89.1µM*	0.0
Cc1ccccc1C(=O)Nc1ccc(C(=O)N2CCCC(N(C)C)c3ccccc32)cc1 (stereo not drawn)	.	.	.	.	.	-1.6
CN1C2=N[C@H](c3ccc(Br)cc3)CC(=O)N2/C(=C\c2ccccc2)[C@@H]1c1ccccc1	.	.	.	.	.	1.9
Cc1ccc(CCNC(=O)c2cc3c(s2)-c2c(C)cccc2OC3)cc1	.	?	31.7%	3.55µM*	-1.5%	-1.4
Cc1ccc([N+](=O)[O-])cc1-c1ccc(/C=N/NC(=O)c2cc3c(ccc4ccccc43)o2)o1	?	-1.5%	3.8%	1.8%	-16.6%	1.1
CCN1CCN(Cc2ccc(NC(=O)c3ccc(C)c(NC(=O)c4cccc(-c5cn[nH]c(=O)c5)c4)c3)cc2C(F)(F)F)CC1	0.5	-19.8%	?	0.1%	4.3%	-2.5
O=C1CN(c2ccccc2F)C(=O)CN1c1ccccc1F	.	4.1%	27.4%	-1.7%	-0.2%	5.7
COc1ccc(C(=O)c2cc3ccc(O)cc3oc2=O)cc1	.	2.8%	?	0.5%	-11.1%	-52.8*
COC(=O)CCNC(=O)Cc1ccc(S(=O)(=O)N2CCCCC2)s1	?	79.4µM*	?	.	-17.6%	-1.9
COc1cc(/C=N/NC(N)=O)cc([N+](=O)[O-])c1O	-55.7*	50.1µM*	13.4%	?	?	-2.7
COc1ccc(S(=O)(=O)N(CC(=O)NCc2ccco2)c2ccccc2OC)cc1	?	?	50.1µM*	?	?	4.9
O=C(O)C(Cc1ccccc1)N1C(=O)/C(=C/c2cccc3ccccc23)SC1=S (stereo not drawn)	.	.	.	31.6µM*	.	.
COc1ccccc1CNc1ncnc2ccc(-c3ccc(C(=O)N(C)C)cc3)cc12	.	.	.	.	2.7%[60.1 µM]	.
O=C1CCN(CCCN2CCC(=O)NC2=S)C(=S)N1	0.8	-15.8%	.	.	.	-3.3
COc1ccc(/C=C2/SC(=S)N(Cc3ccccc3)C2=O)cc1O	4.4	-1.8%	-22.8%	4.8%	-7.4%	0.4
SMILES	PI5P4K alpha inh	POLH inh	Pol iota inh	POLB inh	POLK inh	PI4K2A inh
O=C(OCC(COC(=O)c1cccnc1)(COC(=O)c1cccnc1)COC(=O)c1cccnc1)c1cccnc1	.	.	.	.	.	-2.1
O=C(Nc1cccc(Cl)c1)c1cc2c(=O)n3ccccc3nc2s1	-6.7	-13.8%	13.5%	18.5%	8.7%	-0.4
Nc1nc(N)c(N=Nc2ccc(SCC(=O)O)cc2)c(=O)[nH]1	-64.1*	-7.8%	?	0.5%	-16.6%	-20.8
COc1cc(C=NNC(=O)c2ccc(NS(=O)(=O)c3cccs3)cc2)cc(Br)c1O	-82.3*	?	?	.	-23.7%	-2.3
CN1CCN(c2ccc(CNC(=O)C3(C)Cc4c(-c5ccccc5)ccnc4O3)cc2)CC1 (stereo not drawn)	-1.3	.	.	.	.	-1.0
Cc1nc(C)c(-c2csc(Nc3ccc(C(=O)O)c(O)c3)n2)s1	-72.5*	?	-19.1%	-0.9%	-25.7%	0.2
COc1cc(OC)cc(C(=O)N[C@H](C(=O)OCC(=O)Nc2sccc2C#N)C(C)C)c1	?	50.1µM*	?	?	?	-3.9
Cc1ccc(-c2csc3nc(SCC(=O)Nc4ccc(Cl)c(C(=O)O)c4)[nH]c(=O)c23)cc1	-77.7*	39.8µM*	?	?	-39.8%	-7.0
COc1cccc(NC(=O)/C(C#N)=C\c2cn(Cc3ccc(Cl)cc3)c3ccccc23)c1	.	-11.9%	?	1.2%	-21.3%	4.0
O=c1c2ccccc2nc(/C=C/c2ccccc2)n1CCc1ccccc1	-1.3	-7.9%	5.0%	12.3%	-17.0%	6.4
O=C(Nc1ccc(-c2nc3ccccc3o2)c(O)c1)c1cc(-n2cnnc2)ccc1Cl	.	-20.3%	?	35.5µM*	-1.2%	-2.4
CCOc1ccc(CNC(=O)C2CCN(c3nnc(C)c4c(C)n(-c5ccc(C)cc5)nc34)CC2)cc1	-4.4	?	?	7.94µM*	-37.4%	-4.0
CC1C/C(=C/c2ccco2)C(=O)/C(=C/c2ccco2)C1 (stereo not drawn)	.	.	.	3.55µM*	.	.
CN(C)c1ccc(/C=C/c2ccc3ccccc3[n+]2[O-])cc1	.	.	-13.1%	.	-12.0%	.
CC(C)CCn1c(=O)c2sccc2n2c(CCCC(=O)NCCc3ccccc3)nnc12	.	-11.9%	0.6%	-23.8%	0.5%	-0.6
CSc1nc(O)c(C(c2ccc(F)cc2)c2c(O)nc(SC)[nH]c2=O)c(=O)[nH]1	-14.1	-12.6%	19.6%	.	8.9%	0.5
O=c1c2ccccc2nc2n1CCCCC2	2.1	3.8%	-5.7%	20.7%	0.7%	8.6
COc1cc(Cl)c(C)cc1NC(=O)c1ccccc1NC(=O)CN1CCOCC1	0.1	79.4µM*	?	?	?	2.4
Cc1oc(-c2ccc(Cl)cc2)nc1CN1CCCC(C(=O)NCc2ccccc2)C1 (stereo not drawn)	.	-8.7%	2.3%	18.8%	-5.3%	-2.2
CCc1nn(CC(=O)Nc2ccc(C)cc2C)c(=O)c2cc3sccc3n12	.	-6.9%	6.0%	16.8%	-2.2%	2.8
COc1ccc(OC)c2c(=O)cc(C(=O)O)[nH]c12	-11.8	-9.9%	158.7%	-26.5%	-1.0%	-2.9
COc1cccc(=O)c2c(C)n(CC(=O)c3ccccc3)c(C)c12	?	?	?	22.4µM*	-26.6%	-3.8
C#CCNC(=O)C[C@H]1C[C@@]2(C(=O)OC)C(=C[C@H](C3CCCC3)O[C@@H]2C)N(CCC2=CCCCC2)C1=O	.	.	.	.	.	-3.6
Cc1ccc(S(=O)(=O)N2CCCCC2C(=O)NCc2ccco2)cc1 (stereo not drawn)	-12.7	?	89.1µM*	8.2%	-29.8%	-3.4
Nc1cccnc1Sc1cccc(Cl)c1	-16.1	-7.6%	?	1.0%	3.2%	-69.3*
